Data on nine compounds can be found in PubChem BioAssay (NCI).

Experiment [1] is described as follows: NCI Yeast Anticancer Drug Screen. Data for the rad50 strain (AID 155).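 Also: 0% = growth of vehicle-only cultures of the same strain.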 Particulars: S. cerevisiae rad50 strain growth inhibition, stronger effect = higher value. The method, boiled down:
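A DNA repair-deficient yeast mutant serves as the test organism; compound-induced growth inhibition is calculated against vehicle-treated cells.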

Experiment [2] can be described thus: NCI Yeast Anticancer Drug Screen. Data for the mec2-1 strain (AID 157). The following applies: S. cerevisiae mec2-1 strain, stronger effect = higher value. The method, boiled down: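 Mutant yeast (mec2-1) grown with compound; growth inhibition relative to vehicle control reported.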
Experiment [3] in a line: NCI Yeast Anticancer Drug Screen. Data for the sgs1 mgt1 strain (AID 161).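 Also: 0% = growth of cultures given vehicle only.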 The following applies: S. cerevisiae sgs1 mgt1 strain, stronger effect = higher value. The method, boiled down: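 Growth of a repair-deficient yeast mutant was monitored after compound treatment and expressed as inhibition relative to vehicle-treated cultures.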
Experiment [4] is described as follows: NCI Yeast Anticancer Drug Screen. Data for the cln2 rad14 strain (AID 165).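 Also: 0% = growth equal to vehicle treated cultures.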 Particulars: S. cerevisiae cln2 rad14 strain, stronger effect = higher value. The method, boiled down: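 Readout is yeast growth inhibition versus vehicle-treated controls, using a strain with cln2 and rad14 alterations exposed to compound.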
A short description of experiment [5]: NCI Yeast Anticancer Drug Screen. Data for the bub3 strain (AID 167). Particulars: S. cerevisiae bub3 mutant strain, stronger effect = higher value. In a few lines:
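Inhibition values come from growth of compound-treated mutant yeast normalised to vehicle-treated controls.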

A short description of experiment [6]: NCI Yeast Anticancer Drug Screen. Data for the mlh1 rad18 strain (AID 175). Particulars: S. cerevisiae mlh1 rad18 strain growth inhibition, stronger effect = higher value. The method, boiled down:
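Genetically defined yeast (DNA repair-deficient) exposed to compounds; growth inhibition determined relative to vehicle.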

[7] abbreviates: at 5.0 µM (retest, dose inferred, filed as 0.5).
Where [8] appears, read: at 50.0 µM (retest, dose inferred, filed as 5.0).

About 79,000 compounds went through this panel and 15% of them were active in at least one assay; those are over-represented in the sample as a whole. A number with no mark means an inactive call. Activity calls are given as the source filed them. Rule as the data show it: active = growth inhibition above about 70%; inactive = the rest.

Turning to `O=C(O)c1nnsc1-c1ccc(-c2snnc2C(=O)O)cc1`, the growth inhibition in experiment [1] (setting [7]) was 2%; in experiment [1] (setting [8]), 14%; in experiment [1] (at 50.0 µM), 22%; in experiment [2] (setting [7]) it was -2%; in experiment [2] (setting [8]) it was 18%; in experiment [2] (at 50.0 µM) it was 23.1%. Also, the growth inhibition in experiment [3] (setting [7]) was -4%; in experiment [3] (setting [8]) it was 30%; in experiment [3] (at 50.0 µM), -6.3%; in experiment [4] (setting [7]), 21%; in experiment [4] (setting [8]), 0%; in experiment [4] (at 50.0 µM), 39.3%. Besides, the growth inhibition in experiment [5] (setting [7]) was 25%; in experiment [5] (setting [8]), 6%; in experiment [5] (at 50.0 µM), 35.1%; in experiment [6] (setting [7]) it was 7%; in experiment [6] (setting [8]) it was 9%; in experiment [6] (at 50.0 µM), 3.3%.
With `Cc1cccc(N2CCN(CC(O)COc3ccc4ccccc4c3)CC2)c1` (configuration not stated), the growth inhibition was -6% in experiment [1] (setting [7]); -7% in experiment [1] (setting [8]); 80.7% (active) in experiment [1] (at 50.0 µM); 13% in experiment [2] (setting [7]); 18% in experiment [2] (setting [8]); 72.1% (active) in experiment [2] (at 50.0 µM). Also, the growth inhibition was -3% in experiment [3] (setting [7]); 12% in experiment [3] (setting [8]); 97.7% (active) in experiment [3] (at 50.0 µM); -4% in experiment [4] (setting [7]); -6% in experiment [4] (setting [8]); 60.1% in experiment [4] (at 50.0 µM). In addition, the growth inhibition was -5% in experiment [5] (setting [7]); 4% in experiment [5] (setting [8]); 41.1% in experiment [5] (at 50.0 µM); 26% in experiment [6] (setting [7]); 28% in experiment [6] (setting [8]); 90% (active) in experiment [6] (at 50.0 µM).
On to `O=[N+]([O-])c1ccc2nc(CCl)[nH]c2c1`, for which the growth inhibition in experiment [1] (setting [7]) is 46%; in experiment [1] (setting [8]) it was 80% (active); in experiment [1] (at 50.0 µM) it was 73.2% (active); in experiment [2] (setting [7]), 37%; in experiment [2] (setting [8]), 74% (active); in experiment [2] (at 50.0 µM), 65.5%. In addition, the growth inhibition in experiment [3] (setting [7]) is 42%; in experiment [3] (setting [8]) it was 83% (active); in experiment [3] (at 50.0 µM), 75% (active); in experiment [4] (setting [7]) it was 35%; in experiment [4] (setting [8]) it was 56%; in experiment [4] (at 50.0 µM), 61%. The growth inhibition in experiment [5] (setting [7]) is 43%; in experiment [5] (setting [8]) it was 84% (active); in experiment [5] (at 50.0 µM), 74% (active); in experiment [6] (setting [7]), 49%; in experiment [6] (setting [8]), 87% (active); in experiment [6] (at 50.0 µM) it was 73.3% (active).
As for `COc1ccc2c(Cc3cc(Cl)ccc3O)cncc2c1O`, the growth inhibition in experiment [1] (setting [7]) was -1%; in experiment [1] (setting [8]) it was 32%; in experiment [1] (at 50.0 µM), 50.1%; in experiment [2] (setting [7]), -8%; in experiment [2] (setting [8]), 60%; in experiment [2] (at 50.0 µM) it was 31.6%. Also, the growth inhibition is -5% in experiment [3] (setting [7]); 51% in experiment [3] (setting [8]); 29.7% in experiment [3] (at 50.0 µM); 3% in experiment [4] (setting [7]); -4% in experiment [4] (setting [8]); 40% in experiment [4] (at 50.0 µM). Also, the growth inhibition was -2% in experiment [5] (setting [7]); 31% in experiment [5] (setting [8]); 96% (active) in experiment [5] (at 50.0 µM); 16% in experiment [6] (setting [7]); 62% in experiment [6] (setting [8]); 82.3% (active) in experiment [6] (at 50.0 µM).
Turning to `C=C(CS(=O)(=O)c1ccccc1)[P+](c1ccccc1)(c1ccccc1)c1ccccc1`, the growth inhibition in experiment [1] (setting [7]) was 0%; in experiment [1] (setting [8]) it was 95% (active); in experiment [1] (at 50.0 µM) it was 29.2%; in experiment [2] (setting [7]) it was -6%; in experiment [2] (setting [8]), 92% (active); in experiment [2] (at 50.0 µM), 37.5%. Further, the growth inhibition in experiment [3] (setting [7]) was -6%; in experiment [3] (setting [8]), 95% (active); in experiment [3] (at 50.0 µM), 34.4%; in experiment [4] (setting [7]), -1%; in experiment [4] (setting [8]), 81% (active); in experiment [4] (at 50.0 µM), 28.5%. In addition, the growth inhibition in experiment [5] (setting [7]) was -3%; in experiment [5] (setting [8]), 88% (active); in experiment [5] (at 50.0 µM) it was 2.15%; in experiment [6] (setting [7]) it was -2%; in experiment [6] (setting [8]), 92% (active); in experiment [6] (at 50.0 µM), 67.5%.
For `NN=C(CC(O)(C(F)(F)Cl)C(F)(F)Cl)CC(O)(C(F)(F)Cl)C(F)(F)Cl`, the growth inhibition is 32% in experiment [1] (setting [7]); 99% (active) in experiment [1] (setting [8]); 98.9% (active) in experiment [1] (at 50.0 µM); 32% in experiment [2] (setting [7]); 99% (active) in experiment [2] (setting [8]); 99.2% (active) in experiment [2] (at 50.0 µM). Further, the growth inhibition in experiment [3] (setting [7]) was 26%; in experiment [3] (setting [8]), 99% (active); in experiment [3] (at 50.0 µM), 99.1% (active); in experiment [4] (setting [7]) it was 33%; in experiment [4] (setting [8]) it was 100% (active); in experiment [4] (at 50.0 µM) it was 99.3% (active). For the same compound, the growth inhibition was 6% in experiment [5] (setting [7]); 100% (active) in experiment [5] (setting [8]); 99% (active) in experiment [5] (at 50.0 µM); 38% in experiment [6] (setting [7]); 99% (active) in experiment [6] (setting [8]); 98.8% (active) in experiment [6] (at 50.0 µM).
Consider `N=C(N)SCc1nc(-c2ccc(Cl)cc2)no1`, for which the growth inhibition is 18% in experiment [1] (setting [7]); 77% (active) in experiment [1] (setting [8]); 94.3% (active) in experiment [1] (at 50.0 µM); 8% in experiment [2] (setting [7]); 57% in experiment [2] (setting [8]); 87.5% (active) in experiment [2] (at 50.0 µM). The growth inhibition is 0% in experiment [3] (setting [7]); 78% (active) in experiment [3] (setting [8]); 90.1% (active) in experiment [3] (at 50.0 µM); 0% in experiment [4] (setting [7]); 61% in experiment [4] (setting [8]); 70% (active) in experiment [4] (at 50.0 µM). Further, the growth inhibition in experiment [5] (setting [7]) was -4%; in experiment [5] (setting [8]), 72% (active); in experiment [5] (at 50.0 µM), 94% (active); in experiment [6] (setting [7]), -10%; in experiment [6] (setting [8]), 64%; in experiment [6] (at 50.0 µM), 84.9% (active).
In the case of `O=C1/C(=C/c2ccccc2[N+](=O)[O-])COc2ccccc21`, the growth inhibition in experiment [1] (setting [7]) is 37%; in experiment [1] (setting [8]), 94% (active); in experiment [1] (at 50.0 µM), -4%; in experiment [2] (setting [7]) it was 28%; in experiment [2] (setting [8]) it was 96% (active); in experiment [2] (at 50.0 µM), 12.7%. Besides, the growth inhibition is 21% in experiment [3] (setting [7]); 92% (active) in experiment [3] (setting [8]); 13.2% in experiment [3] (at 50.0 µM); 28% in experiment [4] (setting [7]); 94% (active) in experiment [4] (setting [8]); 8.75% in experiment [4] (at 50.0 µM). Moreover, the growth inhibition is 34% in experiment [5] (setting [7]); 98% (active) in experiment [5] (setting [8]); 15.1% in experiment [5] (at 50.0 µM); 23% in experiment [6] (setting [7]); 98% (active) in experiment [6] (setting [8]); 8.65% in experiment [6] (at 50.0 µM).
With `COC(=O)c1ccccc1C(=O)c1cc(OC)c2c(c1OC)CCCC2`, the growth inhibition in experiment [1] (setting [7]) was -2%; in experiment [1] (setting [8]), 59%; in experiment [1] (at 50.0 µM), 90.8% (active); in experiment [2] (setting [7]) it was 0%; in experiment [2] (setting [8]) it was 64%; in experiment [2] (at 50.0 µM) it was 94.5% (active). The growth inhibition in experiment [3] (setting [7]) is 5%; in experiment [3] (setting [8]) it was 63%; in experiment [3] (at 50.0 µM), 75.5% (active); in experiment [4] (setting [7]), -69%; in experiment [4] (setting [8]) it was 23%; in experiment [4] (at 50.0 µM), 47.6%. The growth inhibition in experiment [5] (setting [7]) was 3%; in experiment [5] (setting [8]), -45%; in experiment [5] (at 50.0 µM), 77% (active); in experiment [6] (setting [7]), 3%; in experiment [6] (setting [8]), 24%; in experiment [6] (at 50.0 µM), 82.9% (active).
